Here are results for 62 compounds from PubChem BioAssay AID686979 (National Center for Advancing Translational Sciences (NCATS), 2013).

Molecules are shown by their SMILES. Where “and” joins values, the source holds several entries; their conditions need not be identical. Identical values can stand only once. The whole screen tested about 420,000 compounds, of which about 50,000 (12%) were called active. Entries that show only a call come without a potency. Inconclusive results (about 26%) are left out. Calls follow the shape of the dose curve; as a rule, active = well fitted inhibition curve with a large enough effect; inconclusive = small, poorly fitted or top-dose-only effect; inactive = flat fitted curve, though single readings scatter. For the sample, actives were picked, then their nearest neighbours and some compounds at random.
Potency is read from the fitted curve at half-maximal effect.

The nature of the assay: qHTS for Inhibitors of human tyrosyl-DNA phosphodiesterase 1 (TDP1): qHTS in cells in presence of CPT. Also: nearly all actives have a fitted effect of over 55% in size. The settings on record: chicken DT40 Tdp1-/-;hTDP1 cells + 20 nM CPT, ATP luminescence, 48 h; series mostly up to 46.2 µM. A digest of the protocol:
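Cell growth measured by CellTiter-Glo luminescence after a minimum 48 h, 37 C compound exposure with 20 nM CPT in Tdp1-knockout DT40 cells stably expressing hTDP1, seeded 400/well; qHTS titration format.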
With `CCOC(=O)[C@]12CCCC=C1N(CCC1=CCCCC1)C(=O)[C@H](CC(=O)N1CCCCC1)C2`, the Potency is 7.31 µM (active).

As for `O=C1CCC(=O)N1CCC(=O)N(C(=O)NC1CCCCC1)C1CCCCC1`, the Potency entry was “inactive”.

Consider `CC(=O)NC(Cc1c[nH]c2ccccc12)C(=O)O` (configuration not stated), for which the Potency result is “inactive”.

Turning to `Cc1ccc(C(=O)N2CCC(n3nccc3NC(=O)Nc3cccc(F)c3)CC2)cn1`, the Potency entry was “inactive”.

Regarding `COc1ccc(-n2nc3c(N4CCC(C(=O)NCc5ccccc5)CC4)nnc(C)c3c2C)cc1`, the Potency entry was “inactive”.

Consider `Cc1nc(SCC(=O)Nc2cc(C)on2)c2c(C)c(C)sc2n1`, for which the Potency entry was “inactive”.

Turning to `O=C(Cn1[nH]c(=O)c2ccccc2c1=O)Nc1cccc(-c2nnc3n2CCCCC3)c1`, the Potency result is “inactive”.

For the compound `O=C(Nc1cccc(C(=O)O)c1)/C(=C\c1ccccc1)NC(=O)c1ccc(Br)o1`, the Potency entry is “inactive”.

Consider `CCOC(=O)CCCN1CC(O)=C(c2nc3ccccc3s2)C1=N`, for which the Potency result is “inactive”.

For `Cc1ccc(/C=C2\CCn3c2nc2cc(C(=O)O)ccc2c3=O)c(C)c1`, the Potency entry was “inactive”.

Take `S=c1[nH]nc(COc2ccccc2)n1-c1ccccc1`: the Potency result is “inactive”.

With `CCn1c(C(O)c2cc(OC)ccc2OC)nc2ccccc21` (configuration not stated), the Potency entry is “inactive”.

On to `O=C(CCC(=O)OCc1cccc(C(=O)Oc2ccccc2)c1)Nc1cccc2ccccc12`, for which the Potency entry was “inactive”.

In the case of `O=C(CSc1nc2ccccc2c(=O)n1CCCO)N1CCc2ccccc21`, the Potency result is “inactive”.

As for `Cc1ccccc1C1=NC(C(F)(F)F)(C(F)(F)F)c2c(n(-c3ccc(F)cc3)c(=O)[nH]c2=O)N1`, the Potency is 18.4 µM (active).

As for `O=C(NC1CC(=O)N(c2ccc(F)cc2)C1)c1cccs1` (configuration not stated), the Potency result is “inactive”.

Take `CCCNC(=O)c1cnc(-c2ccccc2)nc1-c1ccccc1`: the Potency result was “inactive”.

Turning to `Nc1ccc(C(=O)Nc2ccccc2N)cc1`, the Potency was 2.37 µM (active) and 5.8 µM (active).

For the compound `O=C(NCc1ccccc1)c1ccc(S(=O)(=O)Nc2cccc(C(F)(F)F)c2)cc1`, the Potency entry is “inactive”.

Turning to `N/C(=N\OC(=O)CC1CCCCC1)c1ccccc1`, the Potency entry was “inactive”.

Take `O=C(CCc1c[nH]c2ccccc12)NCCOc1ccccc1`: the Potency entry was “inactive”.

As to `N#Cc1ccc(/C=C2\CCn3c2nc2cc(C(=O)O)ccc2c3=O)cc1`, the Potency result is “inactive”.

As to `O=C(Nc1ccc(O)cc1)c1ccc(NC(=O)c2ccco2)cc1`, the Potency entry is “inactive”.

On to `COc1cc(OC)c2ccc(=O)oc2c1C(CCN1CCN(c2ccccc2)CC1)c1ccc2c(c1)OCO2` (configuration not stated), for which the Potency is 23.1 µM (active).

In the case of `COc1ccccc1CNc1nc(Nc2ccccc2Cl)c2sccc2n1`, the Potency is 9.2 µM (active).

Consider `COc1ccc(NC(=O)N(C)C[C@H]2Oc3ncc(C#C[C@@H](C)O)cc3C(=O)N([C@H](C)CO)C[C@H]2C)cc1`, for which the Potency entry is “inactive”.

Take `O=C(Nc1ccc2c(c1)OCCO2)C1c2ccccc2OCC(=O)N1Cc1ccccn1` (configuration not stated): the Potency entry is “inactive”.

Consider `CCOC(=O)C1=CC[C@@H](c2ccccc2)N(S(=O)(=O)c2ccc(C)cc2)[C@H]1c1cccc(OC)c1`, for which the Potency was 23.1 µM (active).

For `COc1cc(NC(=O)CCn2nc(C)cc2C)cc(OC)c1OC`, the Potency result was “inactive”.

Take `O=C(Nc1nncs1)c1cccc(S(=O)(=O)N2CCCCC2)c1`: the Potency result is “inactive”.

`CCCOc1ccc(C2c3c(oc4cc(C)c(C)cc4c3=O)C(=O)N2CCCN2CCOCC2)cc1` (configuration not stated): the Potency entry is “inactive”.

For `Fc1ccc(CNc2nc3ccccc3n3nnnc23)cc1`, the Potency result was “inactive”.

Take `CCN(CC)c1ccc(C(=O)Nn2c(C)nc3ccccc3c2=O)cc1`: the Potency entry is “inactive”.

Turning to `CCCc1nc2ccccc2c(C(=O)OCc2nnc(-c3cc(OC)c(OC)c(OC)c3)o2)c1CC`, the Potency was 16.4 µM (active).

In the case of `Cc1cccc(NC(=O)CSC(N)=O)c1C`, the Potency was 25.9 µM (active).

Take `Cc1ccccc1CN1CCNC(=O)C1CC(=O)NCCC1=CCCCC1` (configuration not stated): the Potency result was “inactive”.

Turning to `Cc1ccc(C(=O)Nc2nnc(-c3ccncc3)s2)o1`, the Potency entry is “inactive”.

With `Cc1ccc(C)c(-n2c(SCC(=O)O)nc3sc4c(c3c2=O)CCCC4)c1`, the Potency result was “inactive”.

With `Cc1cc(C)c2oc(C(=O)Nc3ccc(S(=O)(=O)Nc4nccc(C)n4)cc3)cc(=O)c2c1`, the Potency entry is “inactive”.

Regarding `Cc1ccc(CCNC(=O)c2ccc3c(c2)nc2n3CCC(C)C2)cc1` (configuration not stated), the Potency result is “inactive”.

Regarding `CC1(C(=O)NS(=O)(=O)c2ccccc2)CCN1C(=O)C1CCCCC1` (configuration not stated), the Potency result was “inactive”.

Take `CN[C@@H]1[C@@H](O)[C@@H](O[C@@H]2[C@H](O)[C@H](O[C@H]3OC(CN)=CC[C@H]3N)[C@@H](N)C[C@H]2N)OCC1(C)O` (some centres not stated): the Potency result was “inactive”.

For the compound `O=C(COc1nsnc1N1CCOCC1)Nc1ccccc1Cl`, the Potency entry is “inactive”.

Take `C/C(=N\NC(=O)C(N)=O)c1ccc2c(c1)OCCO2`: the Potency entry is “inactive”.

For `Cc1ccnc(NS(=O)(=O)c2ccc(NC(=O)c3oc4ccccc4c3C)cc2)n1`, the Potency entry was “inactive”.

For `COc1ccc(OCCCON2C(=O)c3ccccc3C2=O)cc1`, the Potency result was “inactive”.

As to `CNC(=O)C1CN(C(=O)c2cccc(S(=O)(=O)N3CCc4ccccc43)c2)c2ccccc2O1` (configuration not stated), the Potency is 7.31 µM (active).

For the compound `Cc1ccnc(Nc2nc3ccccc3s2)n1`, the Potency entry was “inactive”.

Take `O=C(NCCOc1ccccc1)c1ccccc1F`: the Potency result was “inactive”.

As for `CCOCCCN(C)C1CCN(C(=O)c2oc3ccccc3c2NC(=O)Cc2cccc([N+](=O)[O-])c2)CC1`, the Potency entry was “inactive”.

`c1ccc(Cc2cc[n+](Cc3ccccc3)cc2)cc1`: the Potency was 23.1 µM (active).

On to `Cc1ccc(CSc2nc(-c3ccccc3)c(C#N)c(=O)[nH]2)cc1`, for which the Potency entry is “inactive”.

Turning to `OC(COc1ccc2ccccc2c1)CN1CCOCC1` (configuration not stated), the Potency result was “inactive”.

Consider `COc1ccc(-n2c(SCC(=O)NCc3cccs3)nnc2-c2ccoc2C)cc1`, for which the Potency entry is “inactive”.

On to `Cc1ccc(S(=O)(=O)N(C)c2ccc(OCC(=O)OCc3ccc(C#N)cc3)cc2)cc1`, for which the Potency entry is “inactive”.

Take `Cc1ccc(N2C(=O)C3C4C=CC(CC4)C3C2=O)cc1Cl` (configuration not stated): the Potency entry was “inactive”.

Take `CC(C)CC(NS(=O)(=O)c1ccc2c(c1)oc(=O)n2C)C(=O)NCc1ccccc1Cl` (configuration not stated): the Potency result is “inactive”.

In the case of `O=C(NCCc1c[nH]c2ccccc12)c1cccc(Br)c1`, the Potency entry was “inactive”.

Regarding `CC(=O)N(CC(O)CO)c1c(I)c(C(=O)NCC(O)CO)c(I)c(C(=O)NCC(O)CO)c1I` (configuration not stated), the Potency entry was “inactive”.

For the compound `Cc1[nH]n(-c2cccc(Cl)c2)c(=O)c1-c1ccc(Cl)cc1`, the Potency was 16.4 µM (active).

For the compound `C=CCN1C(=O)C(O)(CC(=O)c2ccc(Cl)cc2)c2ccccc21` (configuration not stated), the Potency is 18.4 µM (active).

Consider `CC1CCN(C(=O)/C(=C\c2ccccc2)NC(=O)c2ccccc2)CC1`, for which the Potency result was “inactive”.
